The nature of test [1]: APR_HepG2_CellCycleArrest_1hr: Apredica 1-hour HepG2 Assay for Cell Cycle Arrest (AID 2282666). The conditions noted are these: high-content imaging, actives raise or lower the signal. The method, boiled down: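 Cell cycle arrest scored from nuclear DNA content (Hoechst 33342) using high-content imaging of fixed HepG2 cells after 1 h treatment across 0.39–200 uM, in duplicate. Gain or loss fitted relative to 0.5% DMSO.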

The nature of test [2]: ACEA_ER_80hr: ACEA Biosciences xCELLigence Real-Time Cell Analysis on Estrogen Receptor Agonism for Proliferation (AID 2282667; active = hit-call score of the fitted dose curve at least 0.9, where 1 is the maximum). The conditions noted are these: T47D proliferation, impedance (xCELLigence), 80 h. In short, it runs like this: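 Impedance readout (RT-CES) of T47D proliferation at 80 h post-dose; gain of signal vs DMSO baseline. Compounds: 8 conc, 1:4 serial, top 100 uM final, ≤0.5% DMSO; biological duplicate.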

The nature of test [3]: APR_HepG2_MitoticArrest_1hr: Apredica 1-hour HepG2 Assay for Mitotic Arrest (AID 2282672). The conditions noted are these: high-content imaging, actives raise or lower the signal. In short, it runs like this: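 Ten-point concentration series (0.39 to 200 uM, duplicates, 0.5% v/v DMSO) applied to human HepG2 liver cells for 1 hr. High-content imaging of phospho-histone H3 and Hoechst-stained nuclei after fixation and permeabilization; DMSO-normalised bidirectional fit.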

Test [4] can be described thus: APR_HepG2_P-H2AX_1hr: Apredica 1-hour HepG2 Assay for H2AX Phosphorylation (AID 2282673). The conditions noted are these: high-content imaging, actives raise or lower the signal. The method, boiled down: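 Phospho-H2A.x immunofluorescence (1:200, FITC secondary) plus Hoechst nuclear stain, quantified by high-content imaging in HepG2 after 1 hr compound exposure. Ten concentrations, 0.39 to 200 uM, in duplicate with 0.5% DMSO; fit both directions against DMSO.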

The nature of test [5]: APR_HepG2_MitoMass_1hr: Apredica 1-hour HepG2 Assay for Mitochondrial Mass (AID 2282674). The conditions noted are these: high-content imaging, actives raise or lower the signal. The method, boiled down: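 Mitochondrial mass is taken from MitoTracker Red CMXRos (250 nM, 30 min, pre-fixation) fluorescence imaged at 20x in HepG2 cells. Exposure lasted 1 hr across ten concentrations, 0.39 to 200 uM, 0.5% DMSO; DMSO baseline, bidirectional fitting.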

The nature of test [6]: APR_HepG2_CellLoss_1hr: Apredica 1-hour HepG2 Assay for Cell Loss (AID 2282668).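 Note: curves fitted both ways against DMSO so gain or loss of cells counts.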 As to conditions: high-content imaging. In short, it runs like this: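 Cell number comes from high-content imaging of Hoechst-labelled nuclei in fixed HepG2 cells. Cells were exposed for 1 h to ten concentrations from 0.39 to 200 uM in 0.5% DMSO. Gain or loss was fitted against DMSO controls.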

Test [7] can be described thus: APR_HepG2_p53Act_1hr: Apredica 1-hour HepG2 Assay for p53 Activation (AID 2282671). As to conditions: high-content imaging, actives raise or lower the signal. In short, it runs like this:
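After 1 h exposure (0.39–200 uM, 0.5% DMSO final, duplicates), fixed HepG2 cells were labelled with anti-p53 antibody plus Hoechst nuclear stain. Fluorescence quantified by automated 20x imaging; changes fitted in both directions against DMSO.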

Test [8] is described as follows: APR_HepG2_MicrotubuleCSK_1hr: Apredica 1-hour HepG2 Assay for Microtubule CSK Stabilty (AID 2282669). As to conditions: HepG2 microtubule cytoskeleton imaging, actives raise or lower the signal. The method, boiled down:
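Alpha-tubulin immunofluorescence, imaged by automated high-content microscopy with Hoechst nuclear segmentation, measured cytoskeletal change after 1 h dosing of HepG2 at 0.39–200 uM in 0.5% DMSO. Activity fitted in both directions relative to DMSO.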

Test [9] can be described thus: APR_HepG2_NuclearSize_1hr: Apredica 1-hour HepG2 Assay for Nuclear Size (AID 2282670). As to conditions: high-content imaging, actives raise or lower the signal. The method, boiled down:
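Nuclear size measured by high-content imaging of Hoechst 33342 nuclear stain after formaldehyde fixation; human HepG2 line exposed 1 hr to compounds at 0.39–200 uM in 0.5% DMSO, with bidirectional curve fitting relative to DMSO.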

Test [10] is described as follows: APR_HepG2_MitoMembPot_1hr: Apredica 1-hour HepG2 Assay for Mitochondrial Membrane Potential (AID 2282675). As to conditions: imaging, actives raise or lower the signal. The method, boiled down: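 Mitochondrial membrane potential read as MitoTracker Red CMXRos intensity by automated imaging of fixed HepG2 cells. Dye at 250 nM for 30 min pre-fixation; compounds 0.39 to 200 uM for 1 hour, duplicate wells, 0.5% DMSO.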

Several values for one entry are separate records, joined by “and”; a condition that tells them apart may be missing. Equal values may be shown once. Inconclusive results are not listed. The source holds several records for some structures; these can differ, active in one and inactive in another. Activity calls are given as the source filed them. Rule for the calls, unless noted: active = hit-call score of the fitted dose curve at least 0.9, where 1 is the maximum; inactive = score below 0.9.

`CCOC(=O)C(C)Oc1ccc(Oc2cnc3cc(Cl)ccc3n2)cc1` (stereo unspecified): the call in test [1], in [2], in [3], in test [4] and in [5] was inactive.

With `COc1nc(C)nc(NC(=O)NS(=O)(=O)c2ccccc2OCCCl)n1`, the call in test [1], in test [6], in [7], in test [3], in test [4] and in test [5] was inactive.

Take `CSC(=O)c1cccc2nnsc12`: the outcome in test [1], in [8], in [7], in test [3], in test [4] and in test [5] was inactive.

For `N#CSCSc1nc2ccccc2s1`, the compound was called inactive in test [1], in test [6], in test [8], in test [9] and in test [3]. For the same compound, the AC50 in test [4] was 27.5 µM (active); in test [5] it was 28.1 µM (active).

`CCN(CC)C(=O)c1cccc(C)c1`: the compound was called inactive in [1], in test [2], in test [8], in test [3], in test [4] and in test [5].

Turning to `CCCOC(=O)NCCCN(C)C`, the outcome in [1], in test [6], in test [7], in test [3], in test [4] and in test [5] was inactive.

With `C=CCOC(Cn1ccnc1)c1ccc(Cl)cc1Cl` (stereo unspecified), the compound was called inactive in test [1], in test [6], in test [7], in [3], in test [4] and in test [5].

For the compound `O=C(O)C1(C(=O)Nc2ccc(Cl)cc2Cl)CC1`, the compound was called inactive in [1], in test [6], in [7], in [3], in [4] and in test [5].

For the compound `COCCO`, the compound was classed as inactive in test [1], in test [2], in [7], in [3], in test [4] and in test [5].

`COC(=O)c1c(Cl)nn(C)c1S(=O)(=O)NC(=O)Nc1nc(OC)cc(OC)n1`: the compound was classed as inactive in test [1], in test [9], in test [7], in [3], in test [4] and in test [5].

On to `CN(C)C(=O)Nc1ccc(Cl)c(Cl)c1`, for which the call in test [1], in [6], in test [7], in test [3], in [4] and in test [5] was inactive.

On to `COC(=O)c1ccc(CNS(C)(=O)=O)cc1S(=O)(=O)NC(=O)Nc1nc(OC)cc(OC)n1`, for which the outcome in [1], in test [6], in test [8], in [7], in [3] and in [4] was inactive. Moreover, the call in test [5] was inactive.

Take `CCCCC(CC)CN1C(=O)C2C3C=CC(C3)C2C1=O` (stereo unspecified): the compound was called inactive in [1], in test [2], in [8], in test [7], in test [3] and in test [4]. The call in test [5] was inactive.

On to `OB(O)O`, for which the outcome in test [1], in test [2], in test [7], in test [3], in test [4] and in test [5] was inactive.

Take `COC(=O)c1ccccc1C(=O)O`: the outcome in [1], in test [2], in [7], in test [3], in [4] and in [5] was inactive. Further, the result in [10] was inactive.

Take `CCN(Cc1c(F)cccc1Cl)c1c([N+](=O)[O-])cc(C(F)(F)F)cc1[N+](=O)[O-]`: the compound was called inactive in test [1], in test [7], in test [3], in [4] and in test [5]. Further, the AC50 in test [2] was 2120 nM (active).

Turning to `Cc1nn(C)c(Oc2ccccc2)c1C=NOCc1ccc(C(=O)OC(C)(C)C)cc1`, the outcome in test [1], in test [6], in test [7], in test [3], in test [4] and in test [5] was inactive. Besides, the AC50 in [2] was 4.39 nM (active).

As to `CC1(C)C(C=C(Cl)Cl)C1C(=O)OCc1cccc(Oc2ccccc2)c1` (stereo unspecified), the call in [1], in test [2], in [7], in test [3], in [4] and in [5] was inactive.

For `CCOC(=O)COc1cc(-n2ncc(C(F)(F)F)c(C)c2=O)c(F)cc1Cl`, the outcome in test [1], in test [8], in test [7], in [3], in test [4] and in test [5] was inactive. In test [10], the call was inactive.

On to `CCCCOC(=O)C(C)Oc1ccc(Oc2ccc(C(F)(F)F)cn2)cc1` (stereo unspecified), for which the compound was classed as inactive in test [1], in [9], in [7], in test [3], in test [4] and in test [5]. Besides, the AC50 in test [2] is 17.8 nM (active).

`COC(=O)CSc1cc(N=c2sc(=O)n3n2CCCC3)c(F)cc1Cl`: the compound was classed as inactive in test [1], in test [7], in [3], in [4] and in test [5].

As to `O=C(c1ccccc1)C1CCCCC1`, the AC50 in test [2] is 9.92 µM (active) and 6.21 µM (active) and 50 µM (active).

As for `CCCCOCCOCCOCc1cc2c(cc1CCC)OCO2`, the result in [1], in [3], in test [4] and in test [5] was inactive.

As for `CCCCCOC(=O)COc1cc(N2C(=O)C3=C(CCCC3)C2=O)c(F)cc1Cl`, the result in [1], in test [3], in test [4] and in test [5] was inactive.

Regarding `N[C@@H](Cc1cc(I)c(Oc2ccc(O)c(I)c2)c(I)c1)C(=O)O`, in [2], the AC50 is 40 µM (active) and 25 µM (active).

Take `CC(C)(c1ccc(O)cc1)c1ccc(O)cc1`: the outcome in test [1], in [7], in [3], in [4], in test [5] and in test [10] was inactive.

Consider `CC(=O)S[C@@H]1CC2=CC(=O)CC[C@]2(C)[C@H]2CC[C@@]3(C)[C@@H](CC[C@@]34CCC(=O)O4)[C@H]12`, for which, in [2], the AC50 is 10.7 µM (active) and 174 nM (active); the result was inactive.

Turning to `COC(=O)c1ccccc1S(=O)(=O)NC(=O)Nc1nc(OC(F)F)cc(OC(F)F)n1`, the compound was classed as inactive in test [1], in [7], in test [3], in test [4] and in test [5].

Turning to `CCNc1nc(N)nc(Cl)n1`, the result in test [1], in [7], in test [3], in [4] and in test [5] was inactive.

As for `COC(=O)c1ccc(I)cc1S(=O)(=O)NC(=O)Nc1nc(C)nc(OC)n1`, the call in test [1], in [9], in [7], in test [3], in test [4] and in test [5] was inactive. Besides, in test [10], the result was inactive.

The AC50 is the concentration at which the activity in the assay is half-maximal.

These data come from PubChem BioAssay (EPA / NIEHS).
